Common to all, as to test: DAPPL (digital affinity profiling via proximity ligation, sequencing); 10 mM Tris-HCl pH 7.5, 50 mM NaCl, 1 mM DTT, 4% glycerol, room temperature, 30 min; GST-TFs on glutathione beads, 16-mer random dsDNA library, 0.1% formaldehyde crosslink after washing; high values mean tight binding
What all share (details): protein: recombinant; tags: N-terminal GST; dsDNA, one strand shown

The target in experiment [1] is T1, ELK1 (Homo sapiens, UniProt P19419 1-428).
T1 sequence: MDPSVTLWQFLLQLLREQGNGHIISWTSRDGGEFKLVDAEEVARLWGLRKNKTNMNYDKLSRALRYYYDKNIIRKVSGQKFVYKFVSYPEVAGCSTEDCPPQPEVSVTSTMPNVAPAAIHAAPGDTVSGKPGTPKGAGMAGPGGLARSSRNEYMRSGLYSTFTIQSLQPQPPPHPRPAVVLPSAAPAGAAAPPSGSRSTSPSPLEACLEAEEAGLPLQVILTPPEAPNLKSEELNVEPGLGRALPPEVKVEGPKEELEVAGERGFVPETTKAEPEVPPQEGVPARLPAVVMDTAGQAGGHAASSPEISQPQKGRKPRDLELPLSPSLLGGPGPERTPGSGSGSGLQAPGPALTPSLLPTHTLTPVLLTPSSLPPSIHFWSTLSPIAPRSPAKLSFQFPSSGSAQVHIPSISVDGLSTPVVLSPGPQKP
An outline of the steps: (§1)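 A tag-only sample was pooled with DNA-barcoded human transcription factors that had been expressed in yeast as GST fusions and captured on glutathione beads. The pools were incubated for 30 min at room temperature with 200 nmole of a random double-stranded 16-mer DNA library in Tris/NaCl/DTT/glycerol buffer, then washed, crosslinked with 0.1% formaldehyde, proximity-ligated (BsaI/T4 ligase, 1 h, 37 °C), PCR-amplified and sequenced on an Illumina NextSeq500. Binding signal is each hexamer's read frequency for a factor divided by its frequency for the tag-only sample.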

Experiment [2] deals with T2, GABPA (Homo sapiens, UniProt Q06546 1-454).
T2 sequence: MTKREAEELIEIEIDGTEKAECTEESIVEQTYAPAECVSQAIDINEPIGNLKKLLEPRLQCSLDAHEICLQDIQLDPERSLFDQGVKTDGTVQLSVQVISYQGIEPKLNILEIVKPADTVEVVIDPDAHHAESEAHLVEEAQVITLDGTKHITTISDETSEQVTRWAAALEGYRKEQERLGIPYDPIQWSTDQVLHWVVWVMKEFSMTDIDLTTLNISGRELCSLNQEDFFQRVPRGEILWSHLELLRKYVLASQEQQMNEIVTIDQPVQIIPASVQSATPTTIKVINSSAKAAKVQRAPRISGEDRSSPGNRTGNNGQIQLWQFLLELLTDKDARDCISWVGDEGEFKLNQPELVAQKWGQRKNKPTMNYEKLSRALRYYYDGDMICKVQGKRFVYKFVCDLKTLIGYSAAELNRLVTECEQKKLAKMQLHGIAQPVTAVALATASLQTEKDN
The procedure, abridged:
as §1

For experiment [3], the target named is T3, ERG (Homo sapiens, UniProt P11308 1-479).
T3 sequence: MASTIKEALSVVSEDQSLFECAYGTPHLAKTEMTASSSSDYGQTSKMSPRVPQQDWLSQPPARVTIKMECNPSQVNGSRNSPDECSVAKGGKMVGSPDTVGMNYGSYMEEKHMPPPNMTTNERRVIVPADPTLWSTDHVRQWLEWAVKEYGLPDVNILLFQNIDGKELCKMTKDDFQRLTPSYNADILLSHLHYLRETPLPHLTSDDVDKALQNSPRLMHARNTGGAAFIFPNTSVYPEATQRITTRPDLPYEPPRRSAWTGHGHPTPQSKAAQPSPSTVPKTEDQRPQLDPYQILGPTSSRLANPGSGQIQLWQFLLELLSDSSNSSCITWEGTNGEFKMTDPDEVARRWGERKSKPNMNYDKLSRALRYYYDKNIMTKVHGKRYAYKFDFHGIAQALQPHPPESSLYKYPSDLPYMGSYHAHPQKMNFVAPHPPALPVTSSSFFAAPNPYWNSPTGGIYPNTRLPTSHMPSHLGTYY
The procedure, abridged: as §1

For experiment [4], the target named is ELF1 (Homo sapiens, UniProt P32519 1-619). The procedure, abridged: as §1
Chain of ELF1 (P32519 whole entry): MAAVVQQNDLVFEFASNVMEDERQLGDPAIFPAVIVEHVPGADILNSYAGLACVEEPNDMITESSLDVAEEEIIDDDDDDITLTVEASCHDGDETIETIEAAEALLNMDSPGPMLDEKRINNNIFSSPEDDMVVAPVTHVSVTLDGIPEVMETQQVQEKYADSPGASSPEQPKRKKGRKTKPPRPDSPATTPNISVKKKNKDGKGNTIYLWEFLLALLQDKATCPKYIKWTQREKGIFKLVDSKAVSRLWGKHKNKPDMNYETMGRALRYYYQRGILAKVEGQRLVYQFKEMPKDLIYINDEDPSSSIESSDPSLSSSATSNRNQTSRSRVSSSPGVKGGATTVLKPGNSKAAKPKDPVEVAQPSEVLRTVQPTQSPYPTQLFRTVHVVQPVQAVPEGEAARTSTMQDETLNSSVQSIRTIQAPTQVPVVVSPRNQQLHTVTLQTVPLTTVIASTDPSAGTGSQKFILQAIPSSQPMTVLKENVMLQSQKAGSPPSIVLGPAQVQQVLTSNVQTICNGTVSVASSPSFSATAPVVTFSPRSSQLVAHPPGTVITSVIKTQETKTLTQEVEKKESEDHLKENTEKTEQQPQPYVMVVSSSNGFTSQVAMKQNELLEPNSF
The target of experiment [5] is T4, SPIC (Homo sapiens, UniProt Q8N5J4 1-248).
T4 sequence: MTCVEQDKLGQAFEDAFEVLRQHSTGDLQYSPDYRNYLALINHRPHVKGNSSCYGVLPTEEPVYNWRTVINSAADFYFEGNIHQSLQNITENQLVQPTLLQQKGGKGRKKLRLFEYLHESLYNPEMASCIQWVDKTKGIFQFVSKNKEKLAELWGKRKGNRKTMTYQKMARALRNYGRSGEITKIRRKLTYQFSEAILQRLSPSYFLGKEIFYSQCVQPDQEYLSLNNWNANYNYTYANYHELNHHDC
An outline of the steps:
as §1

In experiment [6] the target is ELF4 (Homo sapiens, UniProt Q99607 1-663). The procedure, abridged: as §1
Chain of ELF4 (Q99607 whole entry): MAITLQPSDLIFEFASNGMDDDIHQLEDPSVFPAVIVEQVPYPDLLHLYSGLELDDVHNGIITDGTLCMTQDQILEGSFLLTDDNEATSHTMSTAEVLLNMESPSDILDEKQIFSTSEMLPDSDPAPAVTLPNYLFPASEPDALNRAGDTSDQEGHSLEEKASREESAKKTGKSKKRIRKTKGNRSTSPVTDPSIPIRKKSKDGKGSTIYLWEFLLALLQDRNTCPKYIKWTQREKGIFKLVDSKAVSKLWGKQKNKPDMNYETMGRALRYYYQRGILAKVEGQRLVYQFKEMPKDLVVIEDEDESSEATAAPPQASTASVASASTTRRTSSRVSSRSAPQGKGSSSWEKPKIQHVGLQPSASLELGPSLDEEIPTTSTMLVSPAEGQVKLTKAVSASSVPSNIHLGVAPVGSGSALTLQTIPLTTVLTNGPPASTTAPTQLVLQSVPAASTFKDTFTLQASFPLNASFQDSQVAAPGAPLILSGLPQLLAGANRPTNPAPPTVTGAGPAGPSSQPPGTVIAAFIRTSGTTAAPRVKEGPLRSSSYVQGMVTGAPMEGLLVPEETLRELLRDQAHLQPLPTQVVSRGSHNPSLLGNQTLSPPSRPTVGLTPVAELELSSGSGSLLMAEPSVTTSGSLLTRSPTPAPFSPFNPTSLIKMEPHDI
The target in experiment [7] is T5, ELK4 (Homo sapiens, UniProt P28324-2 1-405).
T5 sequence: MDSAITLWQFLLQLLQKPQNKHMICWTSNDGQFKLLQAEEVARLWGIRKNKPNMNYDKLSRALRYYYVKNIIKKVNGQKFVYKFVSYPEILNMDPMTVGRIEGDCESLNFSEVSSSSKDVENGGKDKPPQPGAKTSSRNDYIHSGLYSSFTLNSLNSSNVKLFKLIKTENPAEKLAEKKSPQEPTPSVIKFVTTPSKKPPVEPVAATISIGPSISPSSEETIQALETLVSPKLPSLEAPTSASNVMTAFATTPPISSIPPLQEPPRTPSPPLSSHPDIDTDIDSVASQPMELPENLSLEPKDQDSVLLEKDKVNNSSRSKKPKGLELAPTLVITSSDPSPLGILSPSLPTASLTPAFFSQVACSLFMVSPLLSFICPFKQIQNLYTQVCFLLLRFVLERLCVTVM
The procedure, abridged:
as §1

Experiment [8] has as its target T6, ELF3 (Homo sapiens, UniProt P78545 1-371).
T6 sequence: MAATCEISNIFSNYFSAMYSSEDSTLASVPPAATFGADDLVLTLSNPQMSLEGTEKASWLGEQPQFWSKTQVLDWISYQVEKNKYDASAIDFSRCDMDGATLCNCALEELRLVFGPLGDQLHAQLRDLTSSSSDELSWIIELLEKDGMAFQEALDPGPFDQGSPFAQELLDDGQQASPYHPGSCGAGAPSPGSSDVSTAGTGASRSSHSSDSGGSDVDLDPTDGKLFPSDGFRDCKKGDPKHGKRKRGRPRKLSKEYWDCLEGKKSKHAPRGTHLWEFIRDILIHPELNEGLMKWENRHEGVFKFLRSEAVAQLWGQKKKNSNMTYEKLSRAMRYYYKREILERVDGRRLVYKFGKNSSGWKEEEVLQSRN
The procedure, abridged: as §1

Experiment [9] deals with T7, ERF (Homo sapiens, UniProt P50548 1-548).
T7 sequence: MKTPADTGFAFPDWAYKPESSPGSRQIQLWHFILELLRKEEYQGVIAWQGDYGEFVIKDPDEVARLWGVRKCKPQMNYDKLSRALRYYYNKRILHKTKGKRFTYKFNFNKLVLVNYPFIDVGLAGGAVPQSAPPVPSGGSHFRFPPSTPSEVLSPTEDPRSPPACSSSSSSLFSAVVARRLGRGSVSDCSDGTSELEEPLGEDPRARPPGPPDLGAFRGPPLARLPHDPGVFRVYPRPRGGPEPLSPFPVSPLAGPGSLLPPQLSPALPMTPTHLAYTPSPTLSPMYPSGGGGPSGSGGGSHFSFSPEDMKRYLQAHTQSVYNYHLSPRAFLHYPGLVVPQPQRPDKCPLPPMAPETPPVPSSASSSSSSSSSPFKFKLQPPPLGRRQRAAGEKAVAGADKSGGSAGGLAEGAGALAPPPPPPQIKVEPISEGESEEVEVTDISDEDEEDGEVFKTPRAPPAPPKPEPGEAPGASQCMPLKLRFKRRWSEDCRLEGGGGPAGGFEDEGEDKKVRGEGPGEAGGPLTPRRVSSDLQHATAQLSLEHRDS
The procedure, abridged: as §1

Experiment [10] addresses T8, ETV3L (Homo sapiens, UniProt Q6ZN32 1-361).
T8 sequence: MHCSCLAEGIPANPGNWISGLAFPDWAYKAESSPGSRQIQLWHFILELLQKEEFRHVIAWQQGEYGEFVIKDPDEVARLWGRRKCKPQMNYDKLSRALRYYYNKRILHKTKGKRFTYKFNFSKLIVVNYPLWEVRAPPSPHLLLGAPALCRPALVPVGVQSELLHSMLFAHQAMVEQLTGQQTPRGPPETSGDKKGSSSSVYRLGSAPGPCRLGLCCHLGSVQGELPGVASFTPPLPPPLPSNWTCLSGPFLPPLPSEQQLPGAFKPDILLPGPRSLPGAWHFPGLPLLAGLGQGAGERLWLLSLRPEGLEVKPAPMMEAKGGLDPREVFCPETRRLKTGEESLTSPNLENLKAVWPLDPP
The procedure, abridged: as §1

Experiment [11] has as its target T9, ETS2 (Homo sapiens, UniProt P15036 1-469).
T9 sequence: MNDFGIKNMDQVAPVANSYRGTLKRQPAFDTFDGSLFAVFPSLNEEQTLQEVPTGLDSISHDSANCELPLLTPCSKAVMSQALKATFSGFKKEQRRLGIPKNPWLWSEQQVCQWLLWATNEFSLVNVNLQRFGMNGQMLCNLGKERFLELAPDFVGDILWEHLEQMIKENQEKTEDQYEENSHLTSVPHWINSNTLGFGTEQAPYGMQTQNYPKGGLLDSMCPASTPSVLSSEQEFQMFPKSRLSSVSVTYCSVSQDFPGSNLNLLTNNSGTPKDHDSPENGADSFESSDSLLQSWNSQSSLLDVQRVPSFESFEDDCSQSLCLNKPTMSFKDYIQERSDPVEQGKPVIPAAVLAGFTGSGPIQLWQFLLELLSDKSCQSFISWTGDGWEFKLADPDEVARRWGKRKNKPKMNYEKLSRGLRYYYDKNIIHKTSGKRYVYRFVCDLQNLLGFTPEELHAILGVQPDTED
An outline of the steps:
as §1

For experiment [12], the target named is T10, ETV3 (Homo sapiens, UniProt P41162-2 1-143).
T10 sequence: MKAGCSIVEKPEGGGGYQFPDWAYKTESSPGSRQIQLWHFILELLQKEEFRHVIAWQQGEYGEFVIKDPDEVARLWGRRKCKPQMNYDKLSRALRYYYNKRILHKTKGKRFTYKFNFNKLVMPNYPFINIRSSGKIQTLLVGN
An outline of the steps:
as §1

Experiment [13] has as its target ETV6 (Homo sapiens, UniProt P41212 1-452). An outline of the steps: as §1
The target in experiment [14] is T11, SPDEF (Homo sapiens, UniProt O95238 1-335).
T11 sequence: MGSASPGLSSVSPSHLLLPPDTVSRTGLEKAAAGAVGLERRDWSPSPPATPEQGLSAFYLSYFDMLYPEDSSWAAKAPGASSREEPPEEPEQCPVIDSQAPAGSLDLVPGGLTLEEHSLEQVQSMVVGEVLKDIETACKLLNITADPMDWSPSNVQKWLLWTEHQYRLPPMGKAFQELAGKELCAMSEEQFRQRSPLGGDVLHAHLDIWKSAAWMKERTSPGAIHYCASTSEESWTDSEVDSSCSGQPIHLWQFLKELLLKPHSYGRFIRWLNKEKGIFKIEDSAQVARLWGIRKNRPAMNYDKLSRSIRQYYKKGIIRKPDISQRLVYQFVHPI
An outline of the steps: as §1

Experiment [15] deals with T12, ETV7 (Homo sapiens, UniProt Q9Y603 1-341).
T12 sequence: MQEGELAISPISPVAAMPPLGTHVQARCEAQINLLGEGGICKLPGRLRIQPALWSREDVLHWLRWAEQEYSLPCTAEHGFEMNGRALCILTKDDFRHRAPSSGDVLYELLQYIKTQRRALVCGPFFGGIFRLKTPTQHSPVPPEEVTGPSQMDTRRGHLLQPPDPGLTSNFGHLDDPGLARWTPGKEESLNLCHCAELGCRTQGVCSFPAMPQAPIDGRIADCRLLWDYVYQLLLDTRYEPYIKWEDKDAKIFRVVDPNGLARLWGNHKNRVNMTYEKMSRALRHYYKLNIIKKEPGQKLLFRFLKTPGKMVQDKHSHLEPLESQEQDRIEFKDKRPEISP
The procedure, abridged: as §1

Chain of ETV6 (P41212 whole entry): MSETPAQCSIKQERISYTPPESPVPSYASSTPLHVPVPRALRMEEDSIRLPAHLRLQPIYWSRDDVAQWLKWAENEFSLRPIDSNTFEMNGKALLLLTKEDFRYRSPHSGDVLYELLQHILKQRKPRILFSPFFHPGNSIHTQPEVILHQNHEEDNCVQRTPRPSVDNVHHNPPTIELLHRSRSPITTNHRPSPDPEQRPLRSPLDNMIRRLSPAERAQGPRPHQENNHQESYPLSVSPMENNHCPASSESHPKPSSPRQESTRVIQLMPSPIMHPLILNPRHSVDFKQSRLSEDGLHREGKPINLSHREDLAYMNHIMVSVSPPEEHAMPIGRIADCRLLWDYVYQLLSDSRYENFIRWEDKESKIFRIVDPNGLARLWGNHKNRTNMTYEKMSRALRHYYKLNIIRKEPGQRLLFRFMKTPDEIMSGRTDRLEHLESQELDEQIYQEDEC

With GCCCGA, the binding signal was 1.01 fold enrichment (6-mer frequency, TF over GST control) in experiment [1]; 1.02 fold enrichment (6-mer frequency, TF over GST control) in experiment [2]; 1.01 fold enrichment (6-mer frequency, TF over GST control) in [3]; 1.14 fold enrichment (6-mer frequency, TF over GST control) in [4]; 1.11 fold enrichment (6-mer frequency, TF over GST control) in experiment [5]; 1.02 fold enrichment (6-mer frequency, TF over GST control) in experiment [6]. Also, the binding signal in experiment [7] is 1.1 fold enrichment (6-mer frequency, TF over GST control); in experiment [8], 1.21 fold enrichment (6-mer frequency, TF over GST control); in [9], 1.05 fold enrichment (6-mer frequency, TF over GST control); in [10], 1.01 fold enrichment (6-mer frequency, TF over GST control); in experiment [11], 1.08 fold enrichment (6-mer frequency, TF over GST control); in experiment [12] it was 1.04 fold enrichment (6-mer frequency, TF over GST control). Besides, in [13], the binding signal is 1.07 fold enrichment (6-mer frequency, TF over GST control).

With TAAGCA, the binding signal in [1] is 1.02 fold enrichment (6-mer frequency, TF over GST control); in experiment [2] it was 1.08 fold enrichment (6-mer frequency, TF over GST control); in [3] it was 1.01 fold enrichment (6-mer frequency, TF over GST control); in [4], 1.07 fold enrichment (6-mer frequency, TF over GST control); in [5], 1.08 fold enrichment (6-mer frequency, TF over GST control); in experiment [6] it was 1.03 fold enrichment (6-mer frequency, TF over GST control). The binding signal is 1.09 fold enrichment (6-mer frequency, TF over GST control) in [7]; 1.07 fold enrichment (6-mer frequency, TF over GST control) in experiment [11]; 1.06 fold enrichment (6-mer frequency, TF over GST control) in experiment [14]; 1.02 fold enrichment (6-mer frequency, TF over GST control) in [15]; 1 fold enrichment (6-mer frequency, TF over GST control) in experiment [12].

The values are drawn from article PMC7862700, “An all-to-all approach to the identification of sequence-specific readers for epigenetic DNA modifications on cytosine”.
